About 83,000 compounds went through this panel and 20% of them were active in at least one assay; those are over-represented in the sample as a whole.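 Results are percent growth after 48 hours of single-concentration exposure. 100 means growth as in untreated cells, lower positive values show inhibition; negative values down to -100 show cell death.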 Activity calls are given as the source filed them. Rule for the calls: active = growth percent below 10; inactive = the rest.
Tests used:
Assay in all cases: NCI-60 one-dose screen, 48 h (100 = growth as untreated, 0 = no growth, -100 = all killed)
Conditions in all cases: 10 µM unless noted
[1] = tested on: RPMI-8226 leukemia
[2] = tested on: OVCAR-8 ovarian
[3] = tested on: OVCAR-5 ovarian
[4] = tested on: OVCAR-4 ovarian
[5] = tested on: SK-OV-3 ovarian
[6] = tested on: IGROV1 ovarian
[7] = tested on: OVCAR-3 ovarian
[8] = tested on: HS 578T breast
[9] = tested on: NCI/ADR-RES ovarian
[10] = tested on: T-47D breast
[11] = tested on: BT-549 breast
[12] = tested on: MDA-MB-435 melanoma
[13] = tested on: SW-620 colon
[14] = tested on: HCT-116 colon
[15] = tested on: HCC-2998 colon
[16] = tested on: KM12 colon
[17] = tested on: MCF7 breast

Measured: growth

CCOc1ccc([C@H]2C(C(=O)c3ccc(Cl)cc3)C3(N[C@@H]2c2ccccc2)C(=O)Nc2ccc(Br)cc23)cc1 (stereo partly drawn)
inactive: [1] 23.5% | [2] 38% | [3] 51.2% | [4] 45.5% | [5] 58.6% | [6] 13.5% | [8] 46.1% | [9] 64.7% | [10] 31.4% | [11] 71.9% | [12] 28.5% | [13] 24.6%
active: [7] -29.5% | [14] 4.78% | [15] 0.672% | [16] -10.8%

COc1ccc(/C=N/Nc2ccnc3cc(Cl)ccc23)cc1Cl
active: [1] -37.8% | [2] -57.6% | [3] -71.9% | [4] -60.7% | [6] -59.5% | [7] -92.2% | [8] -53.5% | [9] 0.936% | [10] -62% | [11] -79.8% | [13] -89% | [14] -89.4% | [15] -39.9% | [16] -88.6%
inactive: [5] 123%

COc1ccc(-c2nc3ccc(-c4nnc(SCC(=O)Nc5ccc(C(C)=O)cc5)o4)cc3[nH]2)cc1
inactive: [1] 97.1% | [2] 108% | [3] 107% | [4] 109% | [5] 118% | [6] 107% | [7] 138% | [8] 96.8% | [9] 118% | [11] 112% | [12] 102% | [13] 103% | [17] 77.1% | [14] 109% | [15] 111% | [16] 105%

C#Cc1nc(C2=C(C)/C(=N/OCc3ccccc3)CC2)cs1
active: [1] -44.1% | [5] -22.3% | [6] -68.3% | [9] -3.32%
inactive: [2] 21.2% | [3] 54.6% | [4] 16.7% | [7] 74.2% | [8] 70.9% | [11] 58.1% | [12] 80.1% | [13] 85.6% | [17] 49.5% | [14] 40.6% | [15] 99.8% | [16] 19.6%

COc1ccc(-c2nn3c(-c4ccccc4F)nnc3s2)cc1
inactive: [1] 58% | [2] 68.3% | [3] 81.2% | [4] 82% | [5] 84% | [6] 57.3% | [7] 49.6% | [8] 74.2% | [9] 21.3% | [10] 46% | [11] 50.9% | [13] 34.4% | [17] 36.8% | [14] 42% | [15] 70% | [16] 31.8%

CN(C)c1ccc(-c2c(NC(C)(C)C)nc3c(OCCc4ccccc4)cccn23)cc1
active: [1] -27.5% | [5] 8.93% | [9] 4.77% | [17] 1.49% | [14] 8.37% | [16] 6.85%
inactive: [2] 18.7% | [3] 21.5% | [4] 31.3% | [6] 23.3% | [7] 20.2% | [8] 23.8% | [10] 10.1% | [11] 42.3% | [13] 12.4% | [15] 13%

NS(=O)(=O)c1ccc(Nc2nc(SCC(=O)c3ccc(Cl)cc3)nc3ccccc23)cc1
inactive: [1] 83.6% | [2] 95.6% | [3] 100% | [4] 91.3% | [5] 110% | [6] 82.8% | [7] 102% | [8] 92.2% | [9] 105% | [10] 77.6% | [11] 112% | [12] 97.5% | [13] 93.3% | [14] 101% | [15] 123% | [16] 87%

N#Cc1c(-c2ccc(F)cc2)nc2c(C#N)c(Nc3ccccc3)nn2c1N
inactive: [1] 104% | [2] 101% | [3] 98.9% | [4] 103% | [5] 117% | [6] 107% | [7] 106% | [8] 99.6% | [9] 103% | [11] 109% | [12] 95.5% | [13] 106% | [17] 91.7% | [14] 105% | [15] 109% | [16] 97.9%

NC(=O)c1cc(-c2ccc3ncnc(N4CCc5cc(F)c(Cl)cc54)c3c2)cnc1N
active: [1] -8.02% | [6] -41.2% | [7] 1.86% | [8] -7.69% | [11] -13.5%
inactive: [2] 32.8% | [3] 36.5% | [4] 10.4% | [5] 35.9% | [9] 60.2% | [12] 25.2% | [13] 35.9% | [17] 11% | [14] 19.3% | [15] 37.5% | [16] 29.9%

Source: PubChem BioAssay (NCI)
